Test results published in the supplement of paper PMC10849652.
About 7,900 targets were measured; listed, in parts, are those with a hit and a random draw of the rest. About 0.6% of all pairs of compound and target were hits. Unmarked numbers belong to inactive results.

Columns and labels:
Assay in all cases: log2 fold change, soluble protein after heating vs DMSO (PISA); higher = thermal stabilisation; K562 cells, 10 uM, 30 min; active = over 0.2 and 3.5 SD of the protein, either way, in both replicates (recomputed)
[1] = compound: NC(=O)Nc1cc(-c2cccc(F)c2)sc1C(=O)N[C@H]1CCCNC1
How it was run: (§1)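 Soluble protein was defined as the supernatant after 21,000xg for 90 min. It came from K562 cells at 2×10^6 cells/mL given 10 μM compound for 30 min, heated in aliquots for 3 min across 48°C-58°C, pooled, and extracted in PBS with 0.5% NP-40 at 4°C, and was quantified by TMTpro 16plex LC-MS/MS with equalised channel sums. Thermal stability against control samples, from duplicates, is reported as log2 fold change.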

[2] = compound: NC(=O)c1cnc(N[C@@H]2CCCC[C@@H]2N)nc1Nc1cccc(-n2nccn2)c1
How it was run: as §1

[3] = compound: NC1(c2ccc(-c3nc4ccn5c(=O)[nH]nc5c4cc3-c3ccccc3)cc2)CCC1
How it was run: as §1

[4] = compound: NCC(=O)Nc1ccc(-n2nc(C(F)(F)F)cc2-c2ccc3c(ccc4ccccc43)c2)cc1
How it was run: as §1

entinostat = compound: Nc1ccccc1NC(=O)c1ccc(CNC(=O)OCc2cccnc2)cc1 [entinostat]
How it was run: as §1

vorinostat = compound: O=C(CCCCCCC(=O)Nc1ccccc1)NO [vorinostat]
How it was run: as §1

citarinostat = compound: O=C(CCCCCCNC(=O)c1cnc(N(c2ccccc2)c2ccccc2Cl)nc1)NO [citarinostat]
How it was run: as §1

silmitasertib = compound: O=C(O)c1ccc2c(c1)nc(Nc1cccc(Cl)c1)c1ccncc12 [silmitasertib]
How it was run: as §1

[5] = compound: O=C1NC(=O)C(c2cnc3ccccn23)=C1c1cn2c3c(cc(F)cc13)CN(C(=O)N1CCCCC1)CC2
How it was run: as §1

[6] = compound: c1cc(OCCN2CCCCC2)cc(-c2n[nH]c3ccc(-c4nnc[nH]4)cc23)c1
How it was run: as §1

UniProt Q99590, sequence (Q99590 whole entry, looked up): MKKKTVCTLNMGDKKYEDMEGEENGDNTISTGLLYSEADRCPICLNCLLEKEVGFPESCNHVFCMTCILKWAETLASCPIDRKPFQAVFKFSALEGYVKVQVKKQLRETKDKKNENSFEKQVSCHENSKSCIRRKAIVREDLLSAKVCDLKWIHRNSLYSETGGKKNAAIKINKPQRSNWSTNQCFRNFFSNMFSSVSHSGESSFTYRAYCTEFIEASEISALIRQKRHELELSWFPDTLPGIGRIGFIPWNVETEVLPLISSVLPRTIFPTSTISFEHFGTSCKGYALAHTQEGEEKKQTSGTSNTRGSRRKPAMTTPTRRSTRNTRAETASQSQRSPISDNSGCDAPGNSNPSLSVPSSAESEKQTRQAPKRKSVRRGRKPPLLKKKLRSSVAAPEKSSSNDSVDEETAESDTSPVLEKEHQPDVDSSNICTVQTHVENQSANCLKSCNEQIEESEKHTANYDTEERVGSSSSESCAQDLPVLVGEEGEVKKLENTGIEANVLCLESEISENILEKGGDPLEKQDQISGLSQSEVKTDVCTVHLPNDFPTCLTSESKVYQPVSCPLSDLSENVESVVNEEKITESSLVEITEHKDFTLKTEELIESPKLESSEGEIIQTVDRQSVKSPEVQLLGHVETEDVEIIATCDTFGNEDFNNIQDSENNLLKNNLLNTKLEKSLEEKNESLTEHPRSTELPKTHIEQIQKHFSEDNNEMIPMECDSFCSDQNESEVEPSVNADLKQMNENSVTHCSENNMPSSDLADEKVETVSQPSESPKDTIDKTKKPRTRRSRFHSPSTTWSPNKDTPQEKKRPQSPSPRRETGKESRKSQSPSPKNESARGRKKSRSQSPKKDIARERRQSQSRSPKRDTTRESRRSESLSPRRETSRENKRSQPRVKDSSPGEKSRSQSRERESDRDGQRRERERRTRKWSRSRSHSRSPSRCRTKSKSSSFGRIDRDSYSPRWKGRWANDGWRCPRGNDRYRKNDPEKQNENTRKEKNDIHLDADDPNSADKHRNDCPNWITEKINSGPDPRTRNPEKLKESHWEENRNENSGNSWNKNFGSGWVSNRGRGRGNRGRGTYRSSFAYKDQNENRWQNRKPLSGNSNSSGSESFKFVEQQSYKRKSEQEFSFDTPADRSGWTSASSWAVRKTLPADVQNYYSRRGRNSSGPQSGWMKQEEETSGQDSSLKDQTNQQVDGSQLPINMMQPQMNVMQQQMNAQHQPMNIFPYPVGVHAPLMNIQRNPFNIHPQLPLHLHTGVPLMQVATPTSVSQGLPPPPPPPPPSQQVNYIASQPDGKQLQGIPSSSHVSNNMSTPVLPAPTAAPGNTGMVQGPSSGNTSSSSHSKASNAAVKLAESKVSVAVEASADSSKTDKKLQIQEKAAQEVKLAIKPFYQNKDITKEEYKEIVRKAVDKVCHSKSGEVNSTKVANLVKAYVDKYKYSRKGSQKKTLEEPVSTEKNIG
UniProt O94885, sequence (O94885 whole entry, looked up): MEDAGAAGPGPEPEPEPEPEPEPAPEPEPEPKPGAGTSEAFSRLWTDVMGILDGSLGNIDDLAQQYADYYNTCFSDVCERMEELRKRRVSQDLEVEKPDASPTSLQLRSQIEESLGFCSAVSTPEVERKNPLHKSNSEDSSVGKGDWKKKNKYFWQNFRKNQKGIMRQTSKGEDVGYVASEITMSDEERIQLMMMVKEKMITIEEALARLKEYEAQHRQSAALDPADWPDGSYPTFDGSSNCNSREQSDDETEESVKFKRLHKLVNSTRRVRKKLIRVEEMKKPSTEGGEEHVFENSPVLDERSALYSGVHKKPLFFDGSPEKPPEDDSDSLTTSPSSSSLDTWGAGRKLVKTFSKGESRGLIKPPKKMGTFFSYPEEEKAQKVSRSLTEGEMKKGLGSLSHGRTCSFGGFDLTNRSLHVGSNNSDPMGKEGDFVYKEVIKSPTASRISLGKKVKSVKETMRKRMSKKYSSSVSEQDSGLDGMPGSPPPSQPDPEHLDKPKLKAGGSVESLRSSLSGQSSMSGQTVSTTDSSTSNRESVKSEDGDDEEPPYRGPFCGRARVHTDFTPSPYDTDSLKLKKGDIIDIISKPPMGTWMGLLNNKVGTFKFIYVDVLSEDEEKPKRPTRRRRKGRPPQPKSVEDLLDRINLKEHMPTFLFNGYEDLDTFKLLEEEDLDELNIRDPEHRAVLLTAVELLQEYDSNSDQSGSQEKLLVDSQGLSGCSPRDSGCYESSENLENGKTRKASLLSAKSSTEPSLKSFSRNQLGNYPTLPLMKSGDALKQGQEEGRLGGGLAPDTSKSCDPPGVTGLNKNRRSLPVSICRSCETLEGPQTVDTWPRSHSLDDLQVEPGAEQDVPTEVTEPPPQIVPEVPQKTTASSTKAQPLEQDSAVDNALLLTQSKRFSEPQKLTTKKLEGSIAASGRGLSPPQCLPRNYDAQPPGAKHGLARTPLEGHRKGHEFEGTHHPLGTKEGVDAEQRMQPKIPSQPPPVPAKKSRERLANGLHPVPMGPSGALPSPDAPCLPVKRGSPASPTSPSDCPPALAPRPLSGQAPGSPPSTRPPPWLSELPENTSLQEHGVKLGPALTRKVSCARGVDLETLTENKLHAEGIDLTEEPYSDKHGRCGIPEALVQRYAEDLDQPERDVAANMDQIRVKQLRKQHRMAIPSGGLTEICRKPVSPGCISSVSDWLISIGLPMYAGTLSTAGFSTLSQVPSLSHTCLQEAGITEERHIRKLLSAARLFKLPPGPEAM
UniProt Q8TBN0, sequence (Q8TBN0 whole entry, looked up): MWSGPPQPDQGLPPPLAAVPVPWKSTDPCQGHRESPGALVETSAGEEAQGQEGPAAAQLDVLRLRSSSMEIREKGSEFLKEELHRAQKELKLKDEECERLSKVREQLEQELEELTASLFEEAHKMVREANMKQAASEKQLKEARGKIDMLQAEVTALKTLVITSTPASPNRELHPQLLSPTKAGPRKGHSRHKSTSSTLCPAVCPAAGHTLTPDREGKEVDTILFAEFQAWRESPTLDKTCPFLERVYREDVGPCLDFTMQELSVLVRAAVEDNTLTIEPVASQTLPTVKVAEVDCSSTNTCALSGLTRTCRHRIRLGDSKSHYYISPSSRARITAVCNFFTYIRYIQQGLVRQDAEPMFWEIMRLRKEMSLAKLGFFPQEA
UniProt Q96EU6, sequence (Q96EU6 whole entry, looked up): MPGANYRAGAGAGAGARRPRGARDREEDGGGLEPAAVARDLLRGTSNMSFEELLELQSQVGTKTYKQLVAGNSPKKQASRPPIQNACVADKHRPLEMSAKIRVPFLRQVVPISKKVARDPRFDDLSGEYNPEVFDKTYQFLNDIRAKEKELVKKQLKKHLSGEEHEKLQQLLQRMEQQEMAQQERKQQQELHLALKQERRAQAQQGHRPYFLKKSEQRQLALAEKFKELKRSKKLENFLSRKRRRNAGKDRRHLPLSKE
UniProt Q92696, sequence (Q92696 whole entry, looked up): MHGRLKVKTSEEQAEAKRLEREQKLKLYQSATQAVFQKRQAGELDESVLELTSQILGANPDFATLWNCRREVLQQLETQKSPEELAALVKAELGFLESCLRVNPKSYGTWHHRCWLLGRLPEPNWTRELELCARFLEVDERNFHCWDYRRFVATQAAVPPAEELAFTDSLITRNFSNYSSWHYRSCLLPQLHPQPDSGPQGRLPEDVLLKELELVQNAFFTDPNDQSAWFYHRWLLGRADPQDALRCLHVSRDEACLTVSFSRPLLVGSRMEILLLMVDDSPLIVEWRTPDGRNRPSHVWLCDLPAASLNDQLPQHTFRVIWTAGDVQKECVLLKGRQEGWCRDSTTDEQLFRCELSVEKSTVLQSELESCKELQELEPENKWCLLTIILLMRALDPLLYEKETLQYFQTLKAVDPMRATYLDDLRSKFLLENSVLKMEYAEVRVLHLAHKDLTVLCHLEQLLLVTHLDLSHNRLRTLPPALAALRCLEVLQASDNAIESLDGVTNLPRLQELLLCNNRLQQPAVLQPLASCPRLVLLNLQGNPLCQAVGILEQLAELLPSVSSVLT
UniProt Q96DM3, sequence (Q96DM3 whole entry, looked up): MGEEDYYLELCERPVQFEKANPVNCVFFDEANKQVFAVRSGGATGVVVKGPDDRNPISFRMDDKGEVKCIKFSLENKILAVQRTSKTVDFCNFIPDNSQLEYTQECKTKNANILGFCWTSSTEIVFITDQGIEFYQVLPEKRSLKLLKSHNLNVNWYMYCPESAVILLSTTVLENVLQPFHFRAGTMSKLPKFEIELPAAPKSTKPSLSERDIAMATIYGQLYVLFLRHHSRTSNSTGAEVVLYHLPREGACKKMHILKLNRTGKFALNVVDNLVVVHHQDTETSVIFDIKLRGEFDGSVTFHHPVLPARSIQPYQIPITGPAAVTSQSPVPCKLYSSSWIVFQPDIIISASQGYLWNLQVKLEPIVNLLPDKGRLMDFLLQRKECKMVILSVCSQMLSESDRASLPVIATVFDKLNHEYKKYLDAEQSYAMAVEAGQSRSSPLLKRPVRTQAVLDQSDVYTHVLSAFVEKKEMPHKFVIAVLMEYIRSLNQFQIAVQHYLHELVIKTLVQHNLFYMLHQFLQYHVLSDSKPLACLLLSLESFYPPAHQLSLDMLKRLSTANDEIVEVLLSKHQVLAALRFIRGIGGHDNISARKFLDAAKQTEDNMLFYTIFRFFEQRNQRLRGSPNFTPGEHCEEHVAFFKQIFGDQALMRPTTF
UniProt Q8IZQ5, sequence (Q8IZQ5 whole entry, looked up): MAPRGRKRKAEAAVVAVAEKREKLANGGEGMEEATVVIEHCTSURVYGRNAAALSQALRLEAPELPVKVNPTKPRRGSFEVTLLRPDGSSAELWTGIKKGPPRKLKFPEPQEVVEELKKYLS
UniProt O15127, sequence (O15127 whole entry, looked up): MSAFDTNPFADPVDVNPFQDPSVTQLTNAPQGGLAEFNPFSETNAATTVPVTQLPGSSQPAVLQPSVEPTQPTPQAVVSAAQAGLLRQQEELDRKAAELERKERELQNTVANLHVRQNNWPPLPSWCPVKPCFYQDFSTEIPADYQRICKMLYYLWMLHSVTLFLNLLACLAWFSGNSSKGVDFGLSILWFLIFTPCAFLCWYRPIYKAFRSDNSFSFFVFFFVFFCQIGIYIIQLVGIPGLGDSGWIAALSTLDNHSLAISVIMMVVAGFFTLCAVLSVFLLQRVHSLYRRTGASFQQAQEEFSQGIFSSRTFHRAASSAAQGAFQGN

Target	log2 fold change [1]	log2 fold change [2]	log2 fold change [3]	log2 fold change [4]	log2 fold change (entinostat)	log2 fold change (vorinostat)	log2 fold change (citarinostat)	log2 fold change (silmitasertib)	log2 fold change [5]	log2 fold change [6]
SESN2 (UniProt P58004)	-0.069	-0.159	-0.129	-0.093	0.075	0.079	-0.081	0.108	-0.123	0.026
RPS6KA1 isoform 2 (UniProt Q15418)	-0.131	-0.242	-0.205	-0.096	0.06	0.109	0.058	-0.08	-0.099	-0.32
RRAGB (UniProt Q5VZM2)	0.112	-0.017	-0.317 (active)	0.023	0.012	0.018	-0.006	0.031	0.008	0.05
SASH1 (UniProt O94885)	-0.08	-0.06	-0.053	-0.147	0.035	0.077	0.167	0.033	0.008	-0.218
RPS21 (UniProt P63220)	0.022	0.018	0.114	-0.012	-0.061	-0.059	0.002	0.008	0.045	-0.015
ROR2 (UniProt Q01974)	-0.007	-0.01	-0.03	-0.04	0.004	0.003	0.078	-0.027	0.012	-0.151
SEPTIN5 (UniProt Q99719)	-0.005	-0.012	-0.011	-0.004	-0.017	-0.001	0.059	-0.038	-0.013	-0.021
RAB3IL1 (UniProt Q8TBN0)	0.041	-0.011	-0.025	-0.046	-0.019	-0.032	0.035	0.053	-0.038	0.008
RUFY1 (UniProt Q96T51)	0.06	-0.057	-0.086	-0.101	0.05	0.031	0.032	0.11	0.038	-0.037
RAB3GAP2 (UniProt Q9H2M9)	-0.049	-0.067	-0.089	-0.04	0.057	0.106	0.089	0.095	0.099	-0.065
SCAF11 (UniProt Q99590)	0.019	0.073	0.129	-0.003	-0.054	0.12	-0.13	-0.038	0.147	-0.29
RALY (UniProt Q9UKM9)	-0.039	0.071	0.353	0.026	-0.02	-0.105	-0.064	0.128	0.072	-0.106
RABGGTA (UniProt Q92696)	0.034	-0.008	-0.257 (active)	0.051	-0.05	0.005	0.038	0.008	0.003	0.027
RRP36 (UniProt Q96EU6)	0.115	0.108	0.271	0.098	-0.073	-0.024	-0.04	0.143	0.264	-0.118
SETD3 (UniProt Q86TU7)	-0.007	-0.019	-0.045	-0.002	-0.02	-0.035	-0.015	0.007	-0.022	0.031
RMC1 (UniProt Q96DM3)	-0.026	-0.141	-0.384 (active)	-0.039	0.048	0.017	0.04	0.025	-0.036	-0.045
RBM26 isoform 2 (UniProt Q5T8P6)	-0.001	0.031	-0.135	-0.103	0.141	0.103	0.193	-0.1	-0.05	0.017
RNF187 (UniProt Q5TA31)	0.004	-0.056	-0.033	0.07	-0.019	0.095	0.054	0.012	-0.061	0.035
SCAMP2 (UniProt O15127)	-0.007	0.168	0.001	0.029	-0.001	-0.027	0.189	-0.002	0.109	-0.065
RRP12 (UniProt Q5JTH9)	0.062	0.188	0.089	0.051	0.081	0.072	-0.064	0.121	0.119	0.216
SELENOH (UniProt Q8IZQ5)	0.227	0.194	0.011	0.049	0.066	-0.007	0.067	0.011	0.038	0.053
SGPL1 (UniProt O95470)	-0.01	0.004	-0.005	0.144	0	-0.014	0.009	-0.034	0.064	-0.134
RPS6KA2 isoform 2 (UniProt Q15349)	-0.129	-0.256	-0.269	-0.035	0.067	0.122	0.106	-0.044	-0.056	-0.295
RCOR1 (UniProt Q9UKL0)	0.035	-0.104	-0.03	-0.133	0.189	0.082	0.007	0.016	-0.043	-0.103
RARS (UniProt P54136)	0.098	-0.076	0.032	-0.01	0.041	0.115	0.028	0.107	0.325	-0.135
RB1CC1 (UniProt Q8TDY2)	0.009	0.124	0.126	-0.022	0.001	0.047	0.114	-0.08	-0.077	0.111
RNF2 (UniProt Q99496)	-0.04	-0.023	-0.003	-0.051	0.102	-0.048	0.054	0.003	-0.014	-0.102
RAC3 (UniProt P60763)	-0.142	0.067	0.058	-0.002	-0.14	-0.037	-0.007	0.016	-0.083	0.176
RANBP2 (UniProt P49792)	0.063	-0.05	0.01	0.005	0.009	-0.034	-0.037	0.001	-0.049	0.019
